TMEM16A inh: mouse TMEM16A channel inhibition, primary screen. HEK293 TMEM16A/YFP iodide influx fluorescence, ionomycin. 1.2% of 310,000 active. normalized B-score (activity score, 25-100; higher = stronger inhibition) at 10 µM. AID 588511;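 active means ratio plate-corrected score three or more library SD toward inhibition, starting fluorescence score within five deviations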;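 further: score derived from kinetic fluorescence span divided by baseline fluorescence per well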
NOD2 RIPK2 PPI: blocks binding of human NOD2 to RIPK2. 0.38% of 360,000 active. O43353. inhibition, % at 4.98 µM. CHO BLA complementation NOD2-RIPK2, CCF4 ratio; in the data active means inhibition above about 21%
TLR9-MyD88 inh: inhibitors of human TLR9-MyD88 binding; Q9NR96+Q99836; CHO BLA complementation TLR9-MyD88, CCF4 FRET ratio; 0.21% of 340,000 active; inhibition, % at 4.98 µM; AID 504734;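 active means inhibition above the mean over all tested compounds plus 3 SD, cut at about 21% in these data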
TMEM16A act: mouse TMEM16A channel activation, primary screen; 0.3% of 340,000 active; HEK293 TMEM16A/YFP-H148Q/I152L, iodide quench fluorescence; stronger effect = lower value; B-score at 10 µM;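 active means fluorescence-ratio B-score plate-corrected deviation score at least 3 library SD below zero, with starting fluorescence score within 5 deviations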;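 further: channel opened by trigger with iodide after compound preincubation; score built on the fluorescence ratio of max minus min over baseline; more negative score means more quench and so TMEM16A activation or potentiation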
GRK2 aptamer HTS: human GRK2 inhibition via aptamer displacement; 0.59% of 330,000 active; inhibition of aptamer binding, % at 10 µM; AID 488847; bead flow cytometry, FAM-aptamer displacement from GRK2;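 active means inhibition of aptamer binding above 40%, roughly 3 SD of noise, on plates passing a quality check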;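 further: median bead fluorescence of bound FAM aptamer so fluorescent compounds give negative values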
TLR4-MyD88 BLA: TLR4-MyD88 interaction inhibition in cells | HeLa CL3-4 TLR4/MyD88 BLA complementation, FRET ratio | 0.18% of 200,000 active | AID 861 | inhibition, % at 8.4 µM; in the data active means inhibition above about 25%
Numbers stand for hits; n = inactive; x = no result given. A selection: hits, their analogues and other compounds. The true share with any hit is near 2.2%.

SMILES	TMEM16A inh	NOD2 RIPK2 PPI	TLR9-MyD88 inh	TMEM16A act	GRK2 aptamer HTS	TLR4-MyD88 BLA
Cn1c(SCC(=O)Nc2ccc3c(c2)OCO3)nnc1C(F)(F)F	x	n	n	n	n	x
CC(C)(C)NC(=O)C(c1cc2ccccc2o1)n1c(=O)c(-c2ccco2)nc2ccccc21 (stereo unspecified)	x	n	x	x	x	x
CC(C)(C)NC(=O)C(c1ccccc1)n1c(=O)c(-c2ccco2)nc2ccccc21 (stereo unspecified)	x	n	x	x	x	x
Cc1ccn2c(-c3csc(NCc4ccccc4)n3)c(C)nc2c1	100	n	n	n	n	n
CC(=O)c1cccc(NC(=S)NNC(=O)c2ccc(C)c([N+](=O)[O-])c2)c1	n	n	n	n	n	n
Cc1noc(NC(=O)c2ccccc2Cl)c1C#N	n	n	n	n	n	n
C/C(=N\NC(=O)COc1ccc(C(C)(C)C)cc1)c1ccc(-n2ccnc2)cc1	n	n	n	n	n	n
O=S1(=O)CC(N2CC=CC2)CN1Cc1ccc(F)cc1 (stereo unspecified)	x	n	x	x	x	x
Oc1ccc(Cl)cc1/C=C/c1ccc2cccc(O)c2n1	x	n	n	n	x	n
O=c1[nH]c(CN2CCN(c3ccc(F)cc3)CC2)nc2ccccc12	n	n	n	n	n	n
Cc1ccc2nc(N(CCN(C)C)C(=O)C3CCN(S(=O)(=O)c4cccs4)CC3)sc2c1	x	n	n	x	x	x
O=S(CC(O)COCc1ccc(Cl)cc1)c1ccccn1 (stereo unspecified)	n	n	n	-8.1	n	n
CCOCCCn1c(SCc2ccccc2)nnc1-c1ccncc1	n	n	n	n	n	x
CCc1nnc(NS(=O)(=O)c2ccc(NC(=S)NC(=O)/C=C/c3ccc(C(C)C)cc3)cc2)s1	100	n	n	n	n	n
CNS(=O)(=O)c1cccc(C(=O)OCc2cc(=O)oc3c(C)c(O)ccc23)c1	100	n	n	n	n	x
CC1(C(=O)NS(=O)(=O)c2ccc(C#N)cc2)CCN1C(=O)Cc1ccccc1Cl (stereo unspecified)	x	n	x	x	x	x
Cc1cc2cc(CNC(=O)NC3CCCCC3)ccc2n1C	n	n	n	n	n	n
CCOC(=O)C1CCCN(CC(=O)Nc2c(C(=O)OC)[nH]c3ccccc23)C1 (stereo unspecified)	n	n	n	n	n	n
CC(=O)Nc1ccc(C=NNc2ccc([N+](=O)[O-])cc2S(=O)(=O)Nc2ccccc2C(=O)O)cc1	x	n	n	n	n	x
O=C(NC1CCCCC1)c1sc(=S)n2c1[nH]c(=O)c1ccccc12	100	n	n	n	n	n
Cc1nc([N+](=O)[O-])c(Br)n1CC(=O)c1ccc(Cl)cc1	n	n	n	n	n	n
O=C1Nc2ccccc2S/C1=C\C(=O)N1CCCC1	n	x	x	x	81	n
CC(C)N(C(=O)CSc1ncnc2sc(-c3ccccc3)cc12)C(C)C	25	n	n	n	n	n
O=C(NCc1cccs1)c1ccc2sc([C@@H]3O[C@H](CO)[C@H](O)[C@H](O)[C@H]3O)nc2c1	x	n	x	x	x	x
O=S(=O)(Nc1nc2ccccc2nc1Cl)c1ccccc1	n	n	n	n	n	n
SMILES	TMEM16A inh	NOD2 RIPK2 PPI	TLR9-MyD88 inh	TMEM16A act	GRK2 aptamer HTS	TLR4-MyD88 BLA
CC(C)CN1C(=S)SC(C)(C)C1n1oc(=O)n(-c2ccc(Cl)cc2)c1=O (stereo unspecified)	100	n	n	n	n	n
CCc1c(O)nc(SC2CC(=O)N(c3ccccc3)C2=O)[nH]c1=O (stereo unspecified)	n	n	n	-29	n	n
COc1ccc(C(=O)NCC(=O)OCC(=O)c2ccc3c(c2)NC(=O)CO3)cc1	n	n	n	n	n	n
CCN(Cc1ccccc1)S(=O)(=O)c1ccc(S(=O)(=O)N(Cc2cccc(OC)c2)CC2CCCO2)cc1 (stereo unspecified)	25	n	n	n	n	n
COc1ccc(CNC(=O)C2CCCN2C(=O)Nc2cccc(Cl)c2)cc1 (stereo unspecified)	x	n	n	x	x	x
CC(C)(C)C(=O)CN1C(=O)NC(C)(Cc2ccc3c(c2)OCO3)C1=O (stereo unspecified)	n	n	n	n	n	x
COc1ccc(CN2C(=O)C(CC(=O)NC3CCCCC3)CC(C(=O)N(C(C)C)C(C)C)=C2C)cc1 (stereo unspecified)	x	n	n	x	x	x
COc1ccc(CN(C)C(=O)CCN(c2ccccc2)S(=O)(=O)c2ccc(C)cc2)c(OC)c1	25	n	n	n	n	x
CCOC(=O)CN1CC23C=CC(O2)C(C(=O)NCCc2ccccc2)C3C1=O (stereo unspecified)	n	n	n	-11	n	n
S=C(NCCSCc1c(Cl)cccc1Cl)Nc1ccccc1	100	n	n	n	n	n
CCC(C)CCN1CCN=C1Nc1ccccc1 (stereo unspecified)	n	n	n	n	n	x
Cc1ccnc2nc(C(=O)Nc3ccc(N4CCOCC4)cc3)nn12	n	n	n	-11	n	n
Cc1cc(OC(C)C(=O)NCCc2c[nH]c3ccccc23)c2c(C)cc(=O)oc2c1 (stereo unspecified)	n	n	n	-10	n	x
CC(C)CCN(C(=O)c1ccc(N2CCCC2=O)cc1)c1c(N)n(Cc2ccccc2)c(=O)[nH]c1=O	n	n	n	n	n	x
O=C(O)CCn1nnc(-c2cccs2)n1	n	n	n	n	n	n
O=C(NNC(=O)c1cc(-c2ccccc2)nc2ccccc12)Nc1cccc(Cl)c1	100	n	n	n	n	n
COc1cc([N+](=O)[O-])ccc1-c1ccc(/C=C2\C(=O)ON=C2c2ccccc2)o1	x	n	n	-5.65	x	x
Cc1ccc(S(=O)(=O)N2CCN(C(=O)COC(=O)CCc3ccccc3)CC2)c(C)c1	x	n	n	n	n	x
CSc1ccc(-c2nc(CSCC(=O)NC3CC3)c(C)o2)cc1	n	n	n	n	n	x
CCOC(=O)CN1CC23C=CC(O2)C(C(=O)NC2CCCCCC2)C3C1=O (stereo unspecified)	n	n	n	n	n	n
COc1ccc(CCCc2nnc(SCC(=O)N/N=C\c3ccc(O)c(OC)c3)o2)cc1C	n	n	n	n	n	n
O=C(Cn1sc2ccccc2c1=O)NC12CC3CC(CC(C3)C1)C2	n	n	21	n	n	n
COc1ccc2c3c(n(C(=O)OC(C)(C)C)c2c1)C1CC=C(COC(C)=O)CN1CC3 (stereo unspecified)	x	n	x	x	x	x
COc1ccccc1N1CCN(C(=O)C2CCCN(S(=O)(=O)c3ccc4c(c3)oc(=O)n4C)C2)CC1 (stereo unspecified)	25	n	n	n	n	x
C=CCNC(=O)CN1c2cccc3cccc(c23)S1(=O)=O	n	n	n	-6.6	n	x
O=C(Cn1[nH]c(=O)c2ccccc2c1=O)Nc1cccc(S(=O)(=O)N2CCCCCC2)c1	100	n	n	n	n	n
O=S(=O)(NC1CCCCC1N1CCN(c2ccccc2F)CC1)c1ccc(Cl)cc1 (stereo unspecified)	n	n	n	-40	n	x
